Screens deposited in PubChem by Sanford-Burnham Center for Chemical Genomics.
A selection: hits, their analogues and other compounds. The true share with any hit is near 4.1%.
p-CIP stab down: compounds decreasing mouse p/CIP protein stability; decrease of EGFP signal, % at 10 µM; F442A p/CIP-EGFP cells, EGFP fluorescence, 16 h; 290,000 compounds, 0.01% hits; Q05BA5;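 active = EGFP signal decrease of at least 30% at 10 µM or well 3 SD below plate mean, unless failing retest; inactive = the rest, including hits failing retest or dose response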
MPTP block: blocks calcium-induced mitochondrial swelling. inhibition, % at 10 µM. 360,000 compounds, 1.4% hits. isolated mouse mitochondria, Ca2+ swelling absorbance, 30 min;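 active = inhibition of 50% or more, scaled per plate between neutral and stimulator controls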;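 note: 0% = DMSO wells given calcium and 100% = 1 mM EGTA wells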
FAS TE block: blocks the thioesterase domain of human fatty acid synthase | P49327 | recombinant FAS-TE, OMFH fluorogenic substrate, fluorescence endpoint | inhibition, % at 15 µM | 360,000 compounds, 0.67% hits | AID 602261;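 active = compounds whose normalised, plate-corrected inhibition of enzyme fluorescence in the single-dose primary screen is 50% or more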;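 note: 0% = DMSO with enzyme and 100% = substrate without enzyme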
NR3A LBD binder: modulators (binders) of human NR3A ligand-binding domain; NR3A LBD differential scanning fluorimetry, Tm shift; 0% = protein alone, 100% = glycine-bound protein; Tm shift relative to glycine control, % at 25 µM; 340,000 compounds, 2.5% hits;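 active = melting temperature shift of at least 10% of the positive control shift, at one fixed dose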
beta cell repl: inducers of beta-cell replication in MIN6 cells. 330,000 compounds, 0.29% hits. AID 2380. MIN6 cells proliferation, ATPlite luminescence, 48 h; cells starved in 0.2% serum; 100% = growth in 10% serum. proliferation, % at 10 µM;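 active = compounds whose signal lies at least 3.5 SD above the mean of all wells on their plate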;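 note: 0% = DMSO-treated cells in low-serum medium and 100% = 10% serum control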
* marks the source's active call; other numbers are inactive results; . = not tested or not shown.

SMILES	p-CIP stab down	MPTP block	FAS TE block	NR3A LBD binder	beta cell repl
COC(=O)c1cc(NC(=O)COC(=O)C2COc3ccccc3O2)cc(C(=O)OC)c1 (stereo unspecified)	.	0	-5	-5	0
CN(C(=O)c1ccncc1)c1ccccc1	1	1	-9	11*	-4
Cc1ccc(NC2=Nc3ccccc3N3C2=Nc2c(c(C)nn2-c2ccccc2)C3c2ccc(O)c(O)c2)cc1 (stereo unspecified)	-18	2	28	15*	.
O=C(O)c1ccc(Cn2cnc3c(=O)[nH]cnc32)cc1	.	0	-8	2	.
CCOC(=O)[C@]12CCCC=C1N(Cc1ccco1)C(=O)[C@H](CC(=O)NCC1CCCCC1)C2	.	1	4	.	.
O=C(Nc1ccc2[nH]c(=S)sc2c1)Nc1ccccc1F	0	1	2	29*	0
CN(C)c1ccc(C(CNS(=O)(=O)c2ccc3ccccc3c2)c2c[nH]c3ccccc23)cc1 (stereo unspecified)	8	-3	32	16*	-6
O=C(Nc1cccnc1)c1noc2c1CCCC2	-21	-1	-7	11*	0
Clc1cccc(CNc2ccn3nc(-c4cccs4)cc3n2)c1	.	2	17	.	.
Cc1nc(Nc2ccc(S(N)(=O)=O)cc2)sc1C(=O)Nc1ccccc1	3	-1	0	33*	3
CC(C)c1ccc2[nH]c(O)c(N=NC(=O)c3cccc(S(=O)(=O)Nc4cccc(Cl)c4)c3)c2c1	-5	1	2	-2	-3
Cc1cc(C(=O)Nc2ccc(S(=O)(=O)N3CCCC3)cc2)cs1	-7	0	4	1	2
N/C(=N\OC(=O)c1ccc([N+](=O)[O-])cc1)c1cccnc1	4	1	0	-3	-2
CN(Cc1c(C(=O)N/N=C/c2cccc(O)c2)nnn1-c1nonc1N)c1ccccc1	1	-1	8	31*	-3
CC(C)c1c(C(=O)N/N=C/c2ccccc2OCc2c(F)cccc2Cl)nnn1-c1nonc1N	2	0	31	13*	-4
C[C@H](CO)N1C[C@H](C)[C@@H](CN(C)CC2CC2)Oc2c(NC(=O)Cc3ccccc3)cccc2C1=O	.	0	-3	-1	3
O=S(=O)(N/N=C/c1ccccc1OCc1ccc(Cl)cc1)c1ccccc1	-13	9	37	13*	-4
O=C(Cc1ccccc1)Nc1scc(-c2ccccc2)c1C(=O)N1CCOCC1	4	-1	-8	0	0
COc1cc(/C=N/NC(=O)c2cccc([N+](=O)[O-])c2)ccc1OCc1ccccc1	1	0	-10	22*	-3
CCOC(=O)N1CCN(C(=O)c2ccc3c(c2)sc2nc(-c4ccc(OC)cc4)cn23)CC1	-1	1	1	-11	-3
Nc1ncnc2c1ncn2[C@@H]1O[C@H](CNCc2ccccc2)[C@@H](O)[C@H]1O	.	0	-7	-1	3
Cc1cc(N(CC(=O)NC2CC2)S(C)(=O)=O)ccc1Br	-12	0	-9	5	-3
O=C(NCc1ccc(Cl)cc1)C1CCC(=O)N(C2CCCCCC2)C1 (stereo unspecified)	-30	-2	1	10*	0
Cc1ccccc1N(C(=O)CS(=O)CC(=O)Nc1ccc(F)cc1)C(C)C(=O)NC(C)(C)C (stereo unspecified)	-13	-2	-1	-3	1
O=C(CC(Cc1ccccc1)C(=O)O)Nc1ccc(Cl)c(Cl)c1 (stereo unspecified)	1	-1	4	-1	0
SMILES	p-CIP stab down	MPTP block	FAS TE block	NR3A LBD binder	beta cell repl
COc1ccc([C@H]2N[C@]3(CCCN(Cc4ccc(Br)cc4)C3=O)[C@H]3C(=O)N(Cc4ccccc4)C(=O)[C@@H]23)cc1	.	1	35	.	.
CCc1ccc2nc(NC(=O)CN3C(=O)NC4(CCCC4)C3=O)sc2c1	.	-1	0	11*	-3
Cc1ccc(Sc2ncccc2NC(=O)c2ccccc2Cl)cc1	-2	-1	-7	14*	-2
COc1ccccc1/C=C1\SC(=S)N(CCC(=O)NNC(=O)c2ccccc2O)C1=O	3	3	15	11*	-7
Cc1ccc(CCNC(=O)CCn2c(=O)c3cccn3c3ccc(F)cc32)cc1	-11	-2	17	1	2
Cc1ccc(-c2cc(-c3cccc(F)c3)n[nH]2)c(O)c1	-3	1	11	17*	-3
COc1ccccc1OCC(O)Cn1nc(C)cc1C (stereo unspecified)	.	0	-7	0	2
O=C(Nc1cccc(NC(=O)c2cc([N+](=O)[O-])ccc2Cl)n1)c1cc([N+](=O)[O-])ccc1Cl	.	8	57*	1	-6
Cc1cnc(CNC(=O)c2csc([C@H]3C[C@H](O)[C@@H](CO)O3)n2)cn1	.	-2	-5	.	.
O=C(CCn1c2c(c3ccccc31)CCCC2)NNC(=O)c1ccc(Cl)c([N+](=O)[O-])c1	3	26	26	20*	-7
CC(=O)Nc1ccc(S(=O)(=O)Nc2nc3ccccc3nc2-n2ccc(=NC(=O)c3ccccc3)cc2)cc1	-10	1	1	25*	-4
